# Molecular target: VAX1
# Assay: pooled miR-30 sensor sort-seq; sequence = guide strand
# Conditions: shRNA
# Also: reference of the scale not given here.
row,Sequence,sensor-assay potency score (higher = more potent)
1,TTCTTTATTGTTGGTCCGGGAG,-1.06
2,TTTACTTTTGTTACAATCCTCA,-0.228
3,TTACTTTTGTTACAATCCTCAG,-1.22
4,TCTCGGACCAGGATCCGGCGGC,-0.716
5,TACTTTTGTTACAATCCTCAGC,-0.412
6,TTCTTCTGCTTGGTGCGCCGGT,-0.49
7,TTTTGTTACAATCCTCAGCAGC,-0.447
8,TTGGGCAGGATGATCTCTCGGA,-0.0889
9,TGGAACTCCATCTCCAGCCGAT,-1
10,TTCTTTTGTTTTTTTATCCCGC,-0.672
11,TTTTGTTTTTTTATCCCGCGTT,-0.396
12,TTTGTTTTTTTATCCCGCGTTT,-0.944

# Molecular target: VDAC1
# Assay: as above
# Conditions: shRNA
row,Sequence,sensor-assay potency score (higher = more potent)
1,TCTGAGTGTATCCTAAACCTAT,-0.562
2,ATTCACATTAGTGTGAAGCTGG,0.0233
3,TTTGTTTTCAAATCAAGCTTTA,-0.535
4,TTCACTTTAGCCGAGAAGCAGG,-0.473
5,TTCTCTGTAAACGTCAGGCCGT,-0.7
6,TTTTGTTTTCAAATCAAGCTTT,-0.155
7,TCTTCCACAGTAATCTCGGTGC,-0.38
8,TATCCTAAACCTATCAGGCTGG,-0.545
9,TAGTGTATTGTCGGTATTCCAT,-0.621
10,TAGGTGAGAAGGATGAATCGAA,0.744
11,TTAGAGTCTGAGTGTATCCTAA,-0.253
12,TTACTGTTTCCTGCTGTCCAGG,-1.19

# Molecular target: VDAC3
# Assay: as above
# Conditions: shRNA
row,Sequence,sensor-assay potency score (higher = more potent)
1,TTCATTTCTCTTCACTTCCAGG,-0.789
2,TAGAGTATTGTCTGTGTTCCAT,-0.216
3,TTCAGGTCTATCTTGACCATGC,-0.432
4,TCCTTTGTTGAAGACATCCTTA,-0.879
5,TCTATATCAACATTACTGCCAA,-0.2
6,TTCAATCTTCTCATTCACCTTC,0.828
7,TTTCAGGTCTATCTTGACCATG,-1.45
8,TTGGTTTTCAGGTCTATCTTGA,0.398
9,TATCAGTGTAAGCATGACCAGA,-0.976
10,TTGTCTGTGTTCCATTTCTGGG,-1.15
11,TCTGGTAGATAGAACCTCCAAA,-0.313
12,TTATATTTGGTTTCTAGGTTGC,-0.0958

# Molecular target: VGLL2
# Assay: as above
# Conditions: shRNA
row,Sequence,sensor-assay potency score (higher = more potent)
1,TTGGATTTGCTCTTTCAGCAGC,-0.344
2,TTGACTTCTCTTTACTTCTCTA,-0.415
3,TACTTCTCTACCACAGTCTTAG,-0.503

# Source: the OligoGym collection
